Most compounds without a hit are left out; they make up all but 14% or so of the library.
Cycloheximide cs – counter-screen for Shiga toxin inhibitors: cycloheximide protein synthesis inhibition; cell reporter, cycloheximide protein synthesis inhibition counterscreen; max response, %; 300,000 compounds, 12% hits; in the data active means max response mostly above about 13%, no sharp cut-off; inactive means mostly below about 14%; further: read at 38.3 µM for the half of the compounds with a filed dose; 0% is about no effect
Shiga inhibitor – blocks Shiga toxin action in Vero cells; inhibition, % at 38.7 µM; 290,000 compounds, 9.2% hits; Vero cells, Shiga toxin protein synthesis inhibition reporter; in the data active means inhibition mostly above about 28%, no sharp cut-off; inactive means mostly below about 43%; further: 0% is about no effect
Giardia FBPA inh – Giardia lamblia aldolase inhibition; A8B2U2; purified Giardia FBPA; Potency, µM (highest dose often 59.6 µM), for inactives: at the highest dose activity, negative = inhibition, usual class: inhibitors; 290,000 compounds, 0.71% hits; further: potency means the concentration at half of the fitted maximal effect; on the % scale 0 is the no-effect control and ±100 the full control effect; nearly all actives have a fitted effect of over 55% in size
Target sequence (A8B2U2 whole entry, looked up): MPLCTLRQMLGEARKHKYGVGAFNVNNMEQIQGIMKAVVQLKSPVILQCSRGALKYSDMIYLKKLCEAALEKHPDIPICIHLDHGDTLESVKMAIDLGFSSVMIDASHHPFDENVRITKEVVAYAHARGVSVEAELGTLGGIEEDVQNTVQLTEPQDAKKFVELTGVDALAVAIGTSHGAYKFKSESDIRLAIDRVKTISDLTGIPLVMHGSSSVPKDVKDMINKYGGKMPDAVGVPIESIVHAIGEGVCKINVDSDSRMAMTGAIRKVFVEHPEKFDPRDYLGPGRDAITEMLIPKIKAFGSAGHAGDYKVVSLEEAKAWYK
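40 nM FBPA preincubated 10 min at RT with compound (up to 57.5 uM final), then substrate plus GAPDH/TPI/NAD/arsenate coupling and diaphorase/resazurin added. Fluorescence read after 20 min at RT, 525/598 nm.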
NS1 function inh – inhibitors of influenza NS1 protein function; 270,000 compounds, 0.4% hits; Potency, µM (top dose mostly 46.1 µM), inactives show top-dose activity, positive = more growth; AID 2326; calls by dose curve; further: potency means the concentration at half of the fitted maximal effect; actives are rising curves; nearly all actives have a fitted effect of over 50% in size
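OD600 was taken as the measure of yeast growth restored by compound in an NS1-expressing S. cerevisiae strain. Cells had been washed out of glucose medium and diluted 1:100 into galactose -URA medium, pH 6.0.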
LmPK inhibitor – LmPK (Leishmania mexicana) enzyme inhibition; Potency, µM (titrated, usually from 57.5 µM), for the others: at the top dose activity change, negative = inhibition, usual class: inhibitors; 290,000 compounds, 0.37% hits; Q27686; purified LmPK, Kinase-Glo ATP luminescence, 1 h; further: potency means the concentration at half of the fitted maximal effect; on the % scale 0 is the no-effect control and ±100 the full control effect
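Purified LmPK (0.1 nM) converted ADP (0.1 mM) to ATP with PEP (0.5 mM) in imidazole buffer pH 7.2 with KCl and MgCl2, 1 h at room temperature. ATP was read by Kinase-Glo luminescence; data normalized to uninhibited and no-enzyme controls.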
* marks the source's active call; other numbers are inactive results; ? = inconclusive; . = no result given; [ ] = remark or other dose. Unless noted, the call rests on the fitted dose curve; in most records, active means well fitted curve in the direction sought with a large enough effect; inconclusive means small, poorly fitted or top-dose-only effect, or another doubt; inactive means no such curve, though single readings can be large; an effect the other way counts as inactive or inconclusive.

SMILES	Cycloheximide cs	Shiga inhibitor	Giardia FBPA inh	NS1 function inh	LmPK inhibitor
O=C(O)C1CCC(Cn2c(SCc3cc(=O)n4ccccc4n3)nc3ccsc3c2=O)CC1 (stereo unspecified)	-4	-4	-3%	.	0%
CCOC(=O)c1cnn2c(N)c(C#N)cnc12	8	20	-2%	0%	1%
O=C(OCCN1CCCCC1)c1ccccc1Cl	29*	37	-8%	-5%	-1%
COC(=O)c1cc(C(=O)c2ccc(C(C)(C)C)cc2)c[nH]1	32*	97*	-3%	2%	-4%
O=C(c1ccccc1)c1cc2ccccc2o1	38*	80*	1%	-54%	?
S=c1[nH]cnc2sc(-c3ccccc3)cc12	31*	77*	5%	.	-3%
CSCc1nc2sc(C(=O)Nc3nc(C)cs3)c(C)c2c(=O)[nH]1	33*	117	-16%	.	-6%
COc1ccc(O[C@H]2C=C[C@@H](c3ccccc3)O[C@H]2CO/N=C2/[C@H]3O[C@@H]3[C@@H](O)[C@H]3[C@H]2CCn2c(=O)n(-c4ccccc4)c(=O)n23)cc1	.	.	-4%[12.9 µM]	.	.
COc1ccccc1N1C(=O)Cc2ccccc2C1=O	3	23	-21%	23%	8%
COc1ccc(/C=N/NC(=O)c2cccc(NC(C)=O)c2)c(OC)c1	-1	-10	7%	.	-3%
COc1ccc(S(=O)(=O)NCCCN2CCCC2=O)cc1OC	-3	-5	.	15%	-2%
O=C(Nc1cccc2nsnc12)c1cccs1	35*	99*	-14%	-118%	-15%
CC(=O)Nc1scc(C)c1-c1nc2ccccc2s1	8	4	-12%	-2%	13%
COc1ccc(Cl)cc1NC(=O)CSC1=NN2CCCC(=O)N=C2S1	-3	2	2%	-21%	1%
Cc1occc1C(=O)Nc1ccc2ccccc2c1	43*	113*	-12%	-144%	?
Cc1cc(C)n(CCOc2ccc(Br)cc2)n1	-1	-5	0%	-16%	-2%
Cc1ccccc1C(=O)N1CCC(C(=O)N(C)CC(=O)Nc2cccc(F)c2)CC1	2	-5	.	11%	2%
CCn1c(COc2cccc(OC)c2)nnc1SCC(=O)NC1CCCC1	36*	-9	-3%	21%	3%
COc1ccc(NC(=O)C(=S)N2CCCC2)cc1	30*	35	2%	4%	0%
CC(C)CCOc1ccc(/C=N/N2C(=O)CSC2=S)cc1	-3	-13	.	-3%	-1%
COc1ccc(/C=N/N2C(=N)SCC2=O)cc1	14*	29	-4%	0%	-9%
Cc1ccc(OCc2ccccc2C)c([N+](=O)[O-])n1	41*	34	-4%	-33%	-7%
Cc1[nH]cnc1CSCc1ccc(F)cc1	49*	31*	?	-10%	-7%
Cc1cc(C)c2c(N)c(C(=O)NNC(=O)c3ccccc3)sc2n1	45*	93*	-15%	-2%	-5%
O=C(Nc1ccccc1C(=O)NCCCN1CCOCC1)c1ccc(Cl)cc1	-1	22	4%	11%	-2%
SMILES	Cycloheximide cs	Shiga inhibitor	Giardia FBPA inh	NS1 function inh	LmPK inhibitor
CCCCNC(=O)C(c1ccc(OCC(=O)OC)c(C(=O)OC)c1)N(CCOC)C(=O)CCCCCN1C(=O)NC(c2ccc(-c3ccccc3)cc2)C(C(=O)OCc2ccccc2)=C1C (stereo unspecified)	-5	-6	2%	8%	1%
CCOC(=O)N1CCN(C(=O)CSCC(=O)Nc2nc(-c3ccc4c(c3)OCO4)cs2)CC1	16	26	-5%	6%	6%
CCCCn1nnc(NC(=S)NC(=O)c2cccs2)n1	28*	115*	?	-7%	-9%
COc1cccc(N(C(=O)c2nc3nccc(C)n3n2)c2nc3ccccc3s2)c1	27*	67	0%	-17%	-1%
Cc1cc(C)cc(OCCOc2cccc(C=C3C(=O)NC(=O)NC3=O)c2)c1	18*	55*	-8%	-21%	12%
Cc1ccc(NC(=O)/C(C#N)=C(\N)C(Cl)(Cl)Cl)nc1	38*	76*	-18%	.	-3%
CCC(C)NC(=O)CSc1nnc(-c2ccc(OC)c(OC)c2)c(-c2ccc(OC)c(OC)c2)n1 (stereo unspecified)	-6	-2	0%	1%	3%
CCCN(CC1CCCO1)C(=O)c1cc(COc2cccc(OC)c2)on1 (stereo unspecified)	14*	26	.	-22%	-2%
O=C(/C(C=Nc1cc2c(oc1=O)CCCC2=O)=C(\O)c1ccccc1)c1ccccc1	40*	125*	-2%	1%	-2%
O=[N+]([O-])c1ccc(O)c(C2=NNC(c3ccccc3F)C2)c1 (stereo unspecified)	40*	84*	8%	-45%	-7%
